19 molecules from PubChem BioAssay (NCI) can be followed below.

Assay [1] can be described thus: NCI Yeast Anticancer Drug Screen. Data for the rad50 strain (AID 155).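 Also: 0% = growth of vehicle-only cultures of the same strain.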 To be noted: S. cerevisiae rad50 strain growth inhibition; at 50.0 µM; stronger effect = higher value. In short, it runs like this: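 DNA repair mutant yeast, compound exposure, growth read-out; inhibition is taken relative to vehicle.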
Assay [2] in a line: NCI Yeast Anticancer Drug Screen. Data for the mec2-1 strain (AID 157). To be noted: S. cerevisiae mec2-1 strain, at 50.0 µM, stronger effect = higher value. In short, it runs like this: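 Readout is yeast growth inhibition, normalised to vehicle-treated controls, in the mec2-1 strain exposed to compound.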
Assay [3] is described as follows: NCI Yeast Anticancer Drug Screen. Data for the sgs1 mgt1 strain (AID 161).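 Also: 0% = growth of cultures given vehicle only.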 The note with it: S. cerevisiae sgs1 mgt1 strain, at 50.0 µM, stronger effect = higher value. Put shortly: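 Percent growth inhibition was derived by comparing compound-exposed mutant yeast with vehicle-exposed cultures. The strain carries alterations in DNA damage repair.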
A short description of assay [4]: NCI Yeast Anticancer Drug Screen. Data for the cln2 rad14 strain (AID 165).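 Also: 0% = growth equal to vehicle treated cultures.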 To be noted: S. cerevisiae cln2 rad14 strain, at 50.0 µM, stronger effect = higher value. In short, it runs like this: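 Relative to vehicle controls, growth inhibition of compound-treated cln2 rad14 yeast was recorded.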
The nature of assay [5]: NCI Yeast Anticancer Drug Screen. Data for the bub3 strain (AID 167). To be noted: S. cerevisiae bub3 mutant strain, at 50.0 µM, stronger effect = higher value. In short, it runs like this:
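In this screen, a yeast mutant lacking normal mitotic checkpoint function is challenged with compound. Relative growth versus vehicle gives the inhibition value.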

Assay [6] is described as follows: NCI Yeast Anticancer Drug Screen. Data for the mlh1 rad18 strain (AID 175). The note with it: S. cerevisiae mlh1 rad18 strain growth inhibition; at 50.0 µM; stronger effect = higher value. In short, it runs like this: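 Test agents were incubated with a yeast strain of defined genotype (DNA damage repair defect). Inhibition of growth was derived by comparison with vehicle-exposed cultures.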

Molecules are shown by their SMILES. Compounds without any hit were thinned out: in the full panel of roughly 79,000, 15% have a hit. Unmarked numbers belong to inactive results. Active and inactive are the calls of the source. Rule as the data show it: active = growth inhibition above about 70%; inactive = the rest.

With `CNCCc1ccc(O)c2ccc3ccc(OC)c(O)c3c12`, the growth inhibition is 2.5% in assay [1]; -7.25% in assay [2]; -14.2% in assay [3]; 5.25% in assay [4]; -17.3% in assay [5]; 4.05% in assay [6].

As for `CC(C)(C)c1cc(C=C(C#N)C#N)cc(C(C)(C)C)c1O`, the growth inhibition in assay [1] is 4.3%; in assay [2], 10.6%; in assay [3], 7.55%; in assay [4] it was -32.8%; in assay [5] it was 48.6%; in assay [6], 6.45%.

As for `O=C(Cl)OC1CS(=O)(=O)CC1O` (centres undefined), the growth inhibition in assay [1] is -6.6%; in assay [2], 1%; in assay [3], -2.5%; in assay [4], -34.6%; in assay [5], 4.45%; in assay [6] it was 0.25%.

As to `COC(=O)CCCCCCCCCCN(CCCl)CCCl`, the growth inhibition in assay [1] is 39.6%; in assay [2], 29.1%; in assay [3], 31.9%; in assay [4], 26.2%; in assay [5], 21%; in assay [6], 67%.

For the molecule `O=C(NN=C1CCN(Cc2ccccc2)CC1)C(O)(c1ccccc1)c1ccccc1`, the growth inhibition is -13.6% in assay [1]; -5.5% in assay [2]; 13.8% in assay [3]; -8.5% in assay [4]; -14% in assay [5]; -0.65% in assay [6].

Regarding `CCOC(=O)CNCCC1(CC)C(=O)NC(=O)NC1=O`, the growth inhibition was -0.55% in assay [1]; -8.2% in assay [2]; 2.15% in assay [3]; -37.2% in assay [4]; -0.6% in assay [5]; -12.8% in assay [6].

Take `O=C1C2C3c4ccccc4C(C2C(=O)N1c1ccccc1)[n+]1ccccc13` (centres undefined): the growth inhibition in assay [1] is 47.8%; in assay [2], 16.1%; in assay [3], 41.7%; in assay [4] it was -13.2%; in assay [5] it was 7.1%; in assay [6], 30.2%.

As to `O=c1n(CC2CS2)c2ccccc2n1CC1CS1` (centres undefined), the growth inhibition in assay [1] is 42%; in assay [2] it was -0.6%; in assay [3], 4.9%; in assay [4], -30.4%; in assay [5] it was -11.1%; in assay [6], -5.3%.

`COC(=O)c1c(C(=O)OC)c1=[N+]=[N-]`: the growth inhibition in assay [1] was 5.2%; in assay [2], -5.35%; in assay [3], -0.95%; in assay [4], -10.8%; in assay [5] it was -0.15%; in assay [6], 6%.

In the case of `N/C(=N\N=C\c1ccc(O)cc1O)N[N+](=O)[O-]`, the growth inhibition was 12.2% in assay [1]; -0.85% in assay [2]; -3.45% in assay [3]; -41.7% in assay [4]; 3.65% in assay [5]; 4.1% in assay [6].

For the molecule `[CH3][Sb]([CH3])([CH3])([I])[I]`, the growth inhibition in assay [1] was 20.4%; in assay [2], -14.1%; in assay [3], 0.15%; in assay [4], -12.7%; in assay [5], -0.2%; in assay [6], 1.25%.

As for `CC(C)OP(=O)(NC(=S)c1ccccc1)OC(C)C`, the growth inhibition was 19.1% in assay [1]; 21% in assay [2]; 36.4% in assay [3]; 11.4% in assay [4]; 13.8% in assay [5]; 13.9% in assay [6].

With `CCCC/C=C(/C)C1(CC)C(=O)NC(=O)NC1=O`, the growth inhibition in assay [1] is 5.05%; in assay [2], 14.2%; in assay [3], -2%; in assay [4] it was -28.1%; in assay [5], -7.3%; in assay [6], 4.6%.

Consider `Cc1c2ccncc2c(C)c2c1[nH]c1ccccc12`, for which the growth inhibition in assay [1] was 91.2% (active); in assay [2], 89.5% (active); in assay [3], 90.5% (active); in assay [4], 84.9% (active); in assay [5], 89.6% (active); in assay [6] it was 90.7% (active).

In the case of `COc1ccc(C2C=C(c3ccc4c(c3)OCO4)Oc3c2c(=O)oc2ccccc32)cc1OC` (centres undefined), the growth inhibition in assay [1] was 11.5%; in assay [2], 4.1%; in assay [3], 10.1%; in assay [4], 16.4%; in assay [5], 22.7%; in assay [6] it was 37%.

On to `O=C(CCSCCC(=O)N/N=C/c1ccc(N(CCCl)CCCl)cc1)N/N=C\c1ccc(N(CCCl)CCCl)cc1`, for which the growth inhibition is 7% in assay [1]; 3.85% in assay [2]; 9.35% in assay [3]; -6.4% in assay [4]; -9.45% in assay [5]; 16.6% in assay [6].

On to `Cc1ccccc1-n1c(/C=C\c2ccccn2)nc2ccccc2c1=O`, for which the growth inhibition in assay [1] was 36.7%; in assay [2], 8.65%; in assay [3], 33.4%; in assay [4], 35.6%; in assay [5], 53.6%; in assay [6], 23.6%.

Regarding `Cc1ccc(S(N)(=O)=O)cc1` (tested in a mixture with another compound), the growth inhibition in assay [1] was 14.9%; in assay [2], 7.9%; in assay [3], 8.8%; in assay [4], 10.8%; in assay [5], 29.4%; in assay [6] it was 13%.

Consider `CCC1(C/C=C/Cl)C(=O)NC(=O)NC1=O`, for which the growth inhibition in assay [1] is 7.65%; in assay [2], -3.5%; in assay [3] it was -29.5%; in assay [4], -38.5%; in assay [5] it was 6.45%; in assay [6], -29.1%.
